From ChEMBL document CHEMBL1961873, “Compounds: GSK PKIS; Assays: Nanosyn kinase panel” (2012) come the findings set out here.

The target in experiment [1] is T1, 3-phosphoinositide-dependent protein kinase 1 (Homo sapiens) (UniProt O15530).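 Further: values are mean inhibition of PDK1.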
T1 sequence (whole entry): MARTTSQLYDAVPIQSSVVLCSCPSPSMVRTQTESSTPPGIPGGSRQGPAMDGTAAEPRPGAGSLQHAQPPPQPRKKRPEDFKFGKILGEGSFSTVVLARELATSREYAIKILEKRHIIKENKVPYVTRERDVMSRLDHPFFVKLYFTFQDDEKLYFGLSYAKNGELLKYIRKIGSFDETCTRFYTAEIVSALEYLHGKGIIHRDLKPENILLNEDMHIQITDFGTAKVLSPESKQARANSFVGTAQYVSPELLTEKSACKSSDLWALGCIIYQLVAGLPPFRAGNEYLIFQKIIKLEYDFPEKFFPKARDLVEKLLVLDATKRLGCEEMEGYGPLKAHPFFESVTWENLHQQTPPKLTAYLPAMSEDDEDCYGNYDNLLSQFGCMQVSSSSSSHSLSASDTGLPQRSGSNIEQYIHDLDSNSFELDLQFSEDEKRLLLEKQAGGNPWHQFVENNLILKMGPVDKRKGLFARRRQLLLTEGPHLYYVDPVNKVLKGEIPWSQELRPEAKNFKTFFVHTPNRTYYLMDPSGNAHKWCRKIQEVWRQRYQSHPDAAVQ
Particulars: at 0.1 µM.

In experiment [2] the target is cAMP-dependent protein kinase catalytic subunit alpha (Homo sapiens) (UniProt P17612). The following applies: at 0.1 µM.
For experiment [3] the target is unchanged. The following applies: at 1 µM.
For experiment [4], the target named is Protein kinase C alpha type (Homo sapiens) (UniProt P17252). The following applies: at 0.1 µM.
For experiment [5] the target is unchanged. The following applies: at 1 µM.
In experiment [6] the target is Protein kinase C beta type (Homo sapiens) (UniProt P05771). Particulars: at 0.1 µM.
Experiment [7] has the same target. Particulars: at 1 µM.
In experiment [8] the target is Protein kinase C eta type (Homo sapiens) (UniProt P24723). The following applies: at 0.1 µM.
Experiment [9] shares this target. The following applies: at 1 µM.
Experiment [10] has as its target Protein kinase C gamma type (Homo sapiens) (UniProt P05129). Particulars: at 0.1 µM.
Experiment [11] shares this target. Particulars: at 1 µM.
For experiment [12], the target named is T2, Protein kinase C iota type (Homo sapiens) (UniProt P41743).
T2 sequence (whole entry): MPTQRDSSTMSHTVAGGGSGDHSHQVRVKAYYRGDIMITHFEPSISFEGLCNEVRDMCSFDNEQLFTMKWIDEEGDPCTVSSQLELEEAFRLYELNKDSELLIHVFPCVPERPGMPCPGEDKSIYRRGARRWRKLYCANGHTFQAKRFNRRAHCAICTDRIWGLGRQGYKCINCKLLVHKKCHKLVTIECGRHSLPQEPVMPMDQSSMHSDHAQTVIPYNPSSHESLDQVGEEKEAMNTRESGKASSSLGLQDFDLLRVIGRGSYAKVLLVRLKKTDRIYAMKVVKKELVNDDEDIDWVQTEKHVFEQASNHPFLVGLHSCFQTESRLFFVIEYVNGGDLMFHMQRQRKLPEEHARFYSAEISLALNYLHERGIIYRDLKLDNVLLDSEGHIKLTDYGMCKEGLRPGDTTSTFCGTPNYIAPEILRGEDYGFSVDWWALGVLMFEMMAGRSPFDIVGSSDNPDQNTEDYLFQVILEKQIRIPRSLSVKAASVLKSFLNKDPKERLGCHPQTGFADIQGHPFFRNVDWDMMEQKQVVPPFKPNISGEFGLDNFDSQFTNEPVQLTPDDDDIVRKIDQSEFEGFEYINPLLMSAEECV
The following applies: at 0.1 µM.

Experiment [13] deals with T2, Protein kinase C iota type (Homo sapiens). The following applies: at 1 µM.
The target of experiment [14] is Protein kinase C theta type (Homo sapiens) (UniProt Q04759). The following applies: at 0.1 µM.
The target is the same in experiment [15]. The following applies: at 1 µM.
Experiment [16] addresses Protein kinase C beta type (Homo sapiens) (UniProt P05771). The following applies: at 0.1 µM. The source holds these as a separate data set.
Experiment [17] shares this target. Particulars: at 1 µM. This is another data set of the same source.
Experiment [18] has as its target T3, Serine/threonine-protein kinase D1 (Homo sapiens) (UniProt Q15139).
T3 sequence (whole entry): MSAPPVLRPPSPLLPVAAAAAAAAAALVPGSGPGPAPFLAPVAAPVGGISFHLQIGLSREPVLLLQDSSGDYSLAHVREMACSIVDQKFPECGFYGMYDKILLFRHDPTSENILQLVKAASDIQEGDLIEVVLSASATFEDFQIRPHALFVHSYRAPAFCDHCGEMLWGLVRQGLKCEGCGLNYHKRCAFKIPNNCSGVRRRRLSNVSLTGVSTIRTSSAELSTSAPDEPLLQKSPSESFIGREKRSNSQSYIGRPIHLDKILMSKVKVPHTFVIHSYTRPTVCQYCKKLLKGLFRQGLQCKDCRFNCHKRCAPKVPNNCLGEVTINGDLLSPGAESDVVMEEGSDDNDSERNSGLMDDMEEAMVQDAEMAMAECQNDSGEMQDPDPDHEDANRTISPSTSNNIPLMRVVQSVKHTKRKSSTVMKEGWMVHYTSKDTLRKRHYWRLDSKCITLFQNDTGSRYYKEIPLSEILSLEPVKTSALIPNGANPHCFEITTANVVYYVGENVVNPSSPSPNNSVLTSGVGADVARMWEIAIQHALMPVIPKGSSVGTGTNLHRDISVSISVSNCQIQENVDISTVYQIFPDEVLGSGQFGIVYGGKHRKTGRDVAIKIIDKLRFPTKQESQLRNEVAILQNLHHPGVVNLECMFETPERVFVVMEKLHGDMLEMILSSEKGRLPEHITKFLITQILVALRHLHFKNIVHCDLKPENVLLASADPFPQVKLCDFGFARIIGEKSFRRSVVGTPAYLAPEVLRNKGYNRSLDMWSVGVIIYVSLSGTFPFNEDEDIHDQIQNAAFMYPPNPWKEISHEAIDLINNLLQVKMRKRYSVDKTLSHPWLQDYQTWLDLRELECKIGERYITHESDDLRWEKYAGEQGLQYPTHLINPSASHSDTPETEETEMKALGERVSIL
Particulars: at 0.1 µM.

Experiment [19] concerns the target T3, Serine/threonine-protein kinase D1 (Homo sapiens). Particulars: at 1 µM.
For experiment [20], the target named is T4, Serine/threonine-protein kinase D2 (Homo sapiens) (UniProt Q9BZL6).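 Further: reported percent inhibition values are means, part of the GSK PKIS kinase panel screen.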
T4 sequence (whole entry): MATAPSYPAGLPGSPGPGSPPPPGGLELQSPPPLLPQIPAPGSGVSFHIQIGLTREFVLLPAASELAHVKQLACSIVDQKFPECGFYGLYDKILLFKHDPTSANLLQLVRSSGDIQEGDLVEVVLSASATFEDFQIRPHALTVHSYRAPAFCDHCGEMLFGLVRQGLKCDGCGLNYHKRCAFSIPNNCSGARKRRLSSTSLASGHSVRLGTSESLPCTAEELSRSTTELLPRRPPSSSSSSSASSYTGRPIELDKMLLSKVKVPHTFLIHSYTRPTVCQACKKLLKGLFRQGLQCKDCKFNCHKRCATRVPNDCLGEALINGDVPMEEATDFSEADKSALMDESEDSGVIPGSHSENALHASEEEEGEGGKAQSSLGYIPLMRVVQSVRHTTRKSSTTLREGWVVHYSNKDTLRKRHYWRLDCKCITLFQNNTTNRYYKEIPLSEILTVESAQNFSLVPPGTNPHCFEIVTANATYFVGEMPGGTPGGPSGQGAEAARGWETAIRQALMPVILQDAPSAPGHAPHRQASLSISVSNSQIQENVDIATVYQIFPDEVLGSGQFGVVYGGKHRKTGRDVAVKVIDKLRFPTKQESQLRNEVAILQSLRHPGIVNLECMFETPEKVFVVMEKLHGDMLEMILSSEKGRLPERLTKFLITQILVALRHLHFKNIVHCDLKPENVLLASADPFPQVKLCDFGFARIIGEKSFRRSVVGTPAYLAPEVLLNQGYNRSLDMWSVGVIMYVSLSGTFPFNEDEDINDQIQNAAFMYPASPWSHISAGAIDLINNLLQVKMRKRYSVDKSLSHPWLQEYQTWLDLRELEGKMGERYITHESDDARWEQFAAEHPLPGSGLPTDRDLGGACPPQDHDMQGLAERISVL
The following applies: at 0.1 µM.

Sequence of Protein kinase C theta type (Homo sapiens) (Q04759 whole entry, looked up): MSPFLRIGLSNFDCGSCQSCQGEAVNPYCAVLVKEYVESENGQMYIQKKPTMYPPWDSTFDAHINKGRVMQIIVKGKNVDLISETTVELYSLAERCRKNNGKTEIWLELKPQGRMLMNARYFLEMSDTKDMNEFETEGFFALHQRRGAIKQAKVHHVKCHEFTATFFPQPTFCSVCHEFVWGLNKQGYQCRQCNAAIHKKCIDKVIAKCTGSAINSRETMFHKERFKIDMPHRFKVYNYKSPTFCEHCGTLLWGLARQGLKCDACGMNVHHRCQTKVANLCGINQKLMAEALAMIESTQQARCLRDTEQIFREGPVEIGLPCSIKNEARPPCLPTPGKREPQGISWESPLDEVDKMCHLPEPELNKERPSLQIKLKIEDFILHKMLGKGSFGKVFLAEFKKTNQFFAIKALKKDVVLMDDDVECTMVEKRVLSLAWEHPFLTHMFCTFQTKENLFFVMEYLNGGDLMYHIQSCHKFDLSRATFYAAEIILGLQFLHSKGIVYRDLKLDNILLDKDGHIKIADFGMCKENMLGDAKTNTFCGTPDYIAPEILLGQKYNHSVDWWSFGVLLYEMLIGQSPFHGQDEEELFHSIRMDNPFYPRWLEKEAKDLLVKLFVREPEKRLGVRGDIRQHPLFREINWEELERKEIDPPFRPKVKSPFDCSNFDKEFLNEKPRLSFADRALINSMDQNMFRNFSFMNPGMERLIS
Sequence of Protein kinase C eta type (Homo sapiens) (P24723 whole entry): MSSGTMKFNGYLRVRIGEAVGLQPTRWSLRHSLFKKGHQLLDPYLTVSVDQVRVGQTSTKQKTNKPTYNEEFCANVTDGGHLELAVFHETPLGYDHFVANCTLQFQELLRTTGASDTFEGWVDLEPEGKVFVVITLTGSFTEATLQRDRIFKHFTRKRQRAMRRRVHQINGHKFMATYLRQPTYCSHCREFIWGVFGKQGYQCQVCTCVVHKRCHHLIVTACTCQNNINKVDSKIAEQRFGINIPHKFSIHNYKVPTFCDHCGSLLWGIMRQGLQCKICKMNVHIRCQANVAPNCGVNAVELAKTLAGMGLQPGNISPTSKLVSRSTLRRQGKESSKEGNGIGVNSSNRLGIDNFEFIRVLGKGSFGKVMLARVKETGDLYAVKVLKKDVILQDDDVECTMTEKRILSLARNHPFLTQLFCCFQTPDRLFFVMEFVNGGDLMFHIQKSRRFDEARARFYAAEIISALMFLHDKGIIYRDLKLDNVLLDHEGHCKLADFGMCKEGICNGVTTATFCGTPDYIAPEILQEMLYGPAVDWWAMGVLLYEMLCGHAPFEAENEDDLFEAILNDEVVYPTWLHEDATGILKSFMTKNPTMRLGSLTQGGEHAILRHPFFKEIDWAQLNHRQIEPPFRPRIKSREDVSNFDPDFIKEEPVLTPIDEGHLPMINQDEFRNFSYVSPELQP
Sequence of Protein kinase C beta type (Homo sapiens) (P05771 2-671 limits assumed): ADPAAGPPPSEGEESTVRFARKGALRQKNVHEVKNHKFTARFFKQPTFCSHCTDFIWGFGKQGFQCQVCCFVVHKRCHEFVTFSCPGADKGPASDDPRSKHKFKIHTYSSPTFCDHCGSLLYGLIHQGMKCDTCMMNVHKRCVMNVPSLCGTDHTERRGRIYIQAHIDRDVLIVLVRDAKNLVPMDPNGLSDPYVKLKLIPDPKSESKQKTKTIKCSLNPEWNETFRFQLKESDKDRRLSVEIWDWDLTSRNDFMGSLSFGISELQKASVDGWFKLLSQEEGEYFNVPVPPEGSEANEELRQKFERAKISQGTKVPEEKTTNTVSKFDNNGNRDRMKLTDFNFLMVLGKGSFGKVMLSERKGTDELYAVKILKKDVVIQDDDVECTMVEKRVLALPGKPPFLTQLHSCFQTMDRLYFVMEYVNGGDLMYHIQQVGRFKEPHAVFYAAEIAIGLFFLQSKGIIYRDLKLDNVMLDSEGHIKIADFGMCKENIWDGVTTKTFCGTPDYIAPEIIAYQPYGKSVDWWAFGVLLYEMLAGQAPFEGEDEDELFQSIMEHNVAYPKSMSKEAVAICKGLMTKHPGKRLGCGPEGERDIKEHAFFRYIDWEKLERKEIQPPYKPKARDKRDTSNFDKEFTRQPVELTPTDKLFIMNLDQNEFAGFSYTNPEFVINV

Consider `CCn1c(-c2nonc2N)nc2cncc(C(=O)NCCNC)c21`, for which the inhibition (commonly the change of the read-out against control, counted positive when it falls) in experiment [1] worked out at 1.56%; in experiment [2], 42.5%; in [3], 78.2%; in experiment [4] it was 15.5%; in experiment [5], 58.2%; in experiment [6] it was 61.1%. For the same molecule, the inhibition in [7] is 74.4%; in experiment [8] it was 73.9%; in experiment [9], 93.6%; in experiment [10] it was 6.21%; in experiment [11], 35.3%; in [12] it was 9.63%. In addition, the inhibition turned out to be 40% in experiment [13]; 8.91% in experiment [14]; 39.2% in experiment [15]; 21.1% in experiment [16]; 61% in [17]; 5.32% in experiment [18]. Further, the inhibition in experiment [19] was 8.53%; in [20], 5.41%.
In the case of `Cc1nnc(-c2cccc(-c3ccc(C(=O)NCC4CC4)cc3)c2)o1`, the inhibition was 2.18% in [1]; 1.83% in [2]; 2.07% in experiment [3]; 0.65% in [4]; 1.45% in experiment [5]; 2.27% in experiment [6]. Further, the inhibition in experiment [7] came out at 3.52%; in experiment [8], 3.46%; in experiment [9] it was 6.75%; in experiment [10] it was 1.76%; in experiment [11], 5.25%; in experiment [12], 2.19%. Also, the inhibition is 1.94% in [13]; 3.27% in experiment [14]; 5.18% in experiment [15]; 1.13% in experiment [16]; 2.65% in experiment [17]; 4.9% in experiment [18]. In addition, the inhibition in experiment [19] is 9.11%; in experiment [20], 5.08%.
For the molecule `COC(=O)Nc1nc2ccc(Oc3ccc(NC(=O)Nc4cc(C(F)(F)F)ccc4F)cc3)cc2s1`, the inhibition in experiment [1] was 0.63%; in experiment [2], 1.2%; in experiment [3] it was 0.64%; in experiment [4], -0.14%; in experiment [5], 9.89%; in experiment [6], 1.64%. For the same molecule, the inhibition is 2.17% in experiment [7]; 2.29% in experiment [8]; 1.44% in [9]; -2.55% in [10]; 0.59% in experiment [11]; -0.25% in experiment [12]. The inhibition in experiment [13] is 0.66%; in [14], -0.27%; in experiment [15], -1.1%; in experiment [16] it was -0.19%; in [17], -0.04%; in experiment [18], 0.06%. For the same molecule, the values for the inhibition in [19] and in experiment [20] were 0.84% and -0.61%, respectively.
With `NS(=O)(=O)c1ccc(N/N=C2\C(=O)Nc3ccc(C(=O)NCc4ccncc4)cc32)cc1`, the inhibition in [1] was 10.9%; in experiment [2], 5.56%; in [3] it was 8.91%; in experiment [4], 0.49%; in experiment [5], 2.27%; in experiment [6], -0.39%. Moreover, the inhibition in experiment [7] is 5.08%; in experiment [8], 6.25%; in experiment [9], 4.31%; in experiment [10], 1.42%; in [11] it was 6.61%; in [12], -9.87%. Moreover, the inhibition in experiment [13] stood at 1.34%; in experiment [14] it was 3.98%; in experiment [15] it was 8.38%; in experiment [16] it was 1.7%; in experiment [17], 4.09%; in experiment [18], 3.88%. The inhibition was 24.4% in experiment [19] and 6.54% in [20].
As for `CC1(C)CC(n2cnc(-c3ccc(F)cc3)c2-c2ccnc(N)n2)CC(C)(C)N1`, the inhibition in [1] came to 0.82%; in experiment [2], 0.29%; in experiment [3] it was 4.01%; in experiment [4], 0.96%; in experiment [5], 2.63%; in experiment [6] it was 1.89%. Moreover, the inhibition was 3.35% in experiment [7]; 1.68% in experiment [8]; -2.97% in experiment [9]; -2.6% in experiment [10]; 1.2% in [11]; 0.48% in experiment [12]. The inhibition worked out at 0.2% in experiment [13]; 0.49% in experiment [14]; 1.27% in experiment [15]; 1.08% in experiment [16]; 4.59% in experiment [17]; 0.74% in [18]. Moreover, the inhibition in experiment [19] was determined as 3.49%; in experiment [20], 1.47%.
Regarding `CCN1CCC(C(=O)Nc2n[nH]c3nnc(-c4cccc(F)c4F)cc23)CC1`, the inhibition in [1] was -0.53%; in experiment [2], 0.16%; in [3] it was 0.64%; in experiment [4], -0.7%; in experiment [5] it was 0.27%; in experiment [6], -0.34%. Moreover, the inhibition in [7] is -0.14%; in experiment [8], 0.24%; in experiment [9], 0.58%; in experiment [10] it was -1.51%; in [11] it was -0.22%; in experiment [12] it was -0.71%. Further, the inhibition is -1.05% in experiment [13]; 0.26% in experiment [14]; -1.11% in experiment [15]; 0.39% in [16]; 0.87% in experiment [17]; -0.1% in [18]. Also, the figures for the inhibition in experiment [19] and in experiment [20] were -0.6% and 0.26%, respectively.
In the case of `O=C(Nc1n[nH]c2nnc(-c3cccnc3)cc12)C1CC1`, the inhibition in experiment [1] was -0.25%; in [2] it was -0.44%; in experiment [3] it was 0.38%; in [4], -0.19%; in experiment [5], 2.33%; in experiment [6], -0.7%. In addition, the inhibition in [7] was 0.6%; in [8], -1.43%; in experiment [9], 2.91%; in [10], -0.5%; in experiment [11] it was 2.11%; in [12] it was -0.5%. Moreover, the inhibition was -0.56% in experiment [13]; -0.08% in experiment [14]; 0.79% in experiment [15]; 0.49% in [16]; 3.21% in experiment [17]; -0.5% in [18]. The inhibition is 0.81% in experiment [19] and -1.06% in experiment [20].
